About 14,000 (4.5%) of roughly 310,000 compounds showed an effect of 50% or more. Effects have a minus sign here. Many of the other results were omitted from the sample, so strong results are more common in it than they were.
Each molecule was assayed against human ether-à-go-go-related gene (hERG) potassium channel (human, UniProt Q12809) (assay: primary screen, population patch clamp on CHO cells stably expressing hERG; higher = less effect of the substance).
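Further: peak tail current of the secondary pulse compared with the same well before compound.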

Sequence of human ether-à-go-go-related gene (hERG) potassium channel (Q12809 whole entry, looked up): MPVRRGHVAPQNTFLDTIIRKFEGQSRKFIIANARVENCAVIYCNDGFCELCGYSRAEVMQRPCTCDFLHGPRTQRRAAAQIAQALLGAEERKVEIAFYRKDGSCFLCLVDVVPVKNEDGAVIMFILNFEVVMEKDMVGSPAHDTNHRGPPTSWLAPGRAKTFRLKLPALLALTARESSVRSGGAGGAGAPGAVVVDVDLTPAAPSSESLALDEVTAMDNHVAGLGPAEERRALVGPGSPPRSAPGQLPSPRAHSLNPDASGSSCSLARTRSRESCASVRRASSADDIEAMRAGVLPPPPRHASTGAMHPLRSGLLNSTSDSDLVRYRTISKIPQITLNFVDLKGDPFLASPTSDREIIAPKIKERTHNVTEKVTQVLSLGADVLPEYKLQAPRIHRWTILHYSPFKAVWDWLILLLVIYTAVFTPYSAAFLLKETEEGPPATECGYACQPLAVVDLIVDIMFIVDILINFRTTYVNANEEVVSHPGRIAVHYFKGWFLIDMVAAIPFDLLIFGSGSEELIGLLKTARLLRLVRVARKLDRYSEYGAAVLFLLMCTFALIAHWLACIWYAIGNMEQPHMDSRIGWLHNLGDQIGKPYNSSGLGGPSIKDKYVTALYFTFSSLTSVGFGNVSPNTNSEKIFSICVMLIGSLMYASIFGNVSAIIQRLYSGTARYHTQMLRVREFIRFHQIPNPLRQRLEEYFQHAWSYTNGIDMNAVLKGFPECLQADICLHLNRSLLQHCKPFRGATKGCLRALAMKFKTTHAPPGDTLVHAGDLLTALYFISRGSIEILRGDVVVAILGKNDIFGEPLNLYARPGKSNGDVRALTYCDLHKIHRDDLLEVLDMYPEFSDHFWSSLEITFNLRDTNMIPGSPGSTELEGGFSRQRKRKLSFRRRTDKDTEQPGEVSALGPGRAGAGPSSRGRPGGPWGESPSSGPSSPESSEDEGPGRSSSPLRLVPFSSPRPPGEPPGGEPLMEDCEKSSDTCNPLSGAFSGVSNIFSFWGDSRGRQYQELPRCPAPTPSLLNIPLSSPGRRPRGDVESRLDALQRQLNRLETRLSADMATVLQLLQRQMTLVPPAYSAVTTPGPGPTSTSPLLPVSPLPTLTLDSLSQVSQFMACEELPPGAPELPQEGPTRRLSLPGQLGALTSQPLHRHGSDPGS

Row | SMILES | hERG current change (%, negative = inhibition) at 10uM [%]
1 | O=C(CCNC(=O)c1ccco1)Nc1ccccc1 | 15
2 | OCCn1nc2c3ccccc3nc-2n(-c2ccccc2)c1=S | -9.49
3 | Cc1ccc(NC(=O)CSc2nc3ccccc3c(=O)n2CC2CCCO2)cc1 (stereo not shown) | 0.693
4 | CC(C)(C)C(=O)Cn1ncc(N2CCOCC2)c(Br)c1=O | -0.203
5 | O=[N+]([O-])c1ccccc1S(=O)(=O)N1CCN(C2CCN(Cc3ccccc3)CC2)CC1 | -51.9
6 | COc1ccccc1N1CCN(S(=O)(=O)Cc2ccccc2Cl)CC1 | -2.74
7 | CSc1nc(NCc2ccco2)c2c3c(sc2n1)CN(C)CC3 | -75
8 | CCOc1ccc(Nc2nc(N)c([N+](=O)[O-])c(N3CCN(CC)CC3)n2)cc1 | -62.6
9 | O=C(/C=C/c1ccccc1)N1CCN(C(=O)c2ccco2)CC1 | -28.6
10 | CN(C)CCNC(=O)CNC(=S)N(CCCN1CCOCC1)Cc1cccs1 | 12.1
11 | O=S(=O)(NCc1ccccn1)c1ccccc1 | -2.19
12 | CCN(Cc1ccccc1)C(=O)CCc1nnc(CCCc2ccccc2)o1 | 21.1
13 | CC(C)C(C(=O)NCC1CCCO1)N(Cc1ccccc1)C(=O)CNS(=O)(=O)c1ccccc1 (stereo not shown) | 18.4
14 | CCCn1c(SCC(=O)NC2CCCCC2)nnc1-c1ccncc1 | 4.24
15 | O=C(CNC(=O)c1ccc(OC(F)F)cc1)NCC1CCCO1 (stereo not shown) | 2.87
16 | COc1ccc(NC(=O)NNC(=O)c2ccccc2-n2cccc2)cc1OC | 25.4
17 | CSc1ccccc1NC(=O)CN(C)C(C)C(=O)Nc1ccc(C#N)cc1 (stereo not shown) | -63.1
18 | COC(=O)c1c(NC(=S)NN2CCOCC2)sc2c1CCCC2 | 8.03
19 | CCOc1ccc(NC(=O)CN(C)C(=O)C2CCN(c3ncnc4sc(C)c(C)c34)CC2)cc1OCC | -58.2
20 | c1ccc2c(Nc3ccc4c(c3)OCCO4)c3c(nc2c1)CCCC3 | -92.4
21 | COc1ccc(N2CCN(C(=O)c3cc(C4CC4)nn3-c3ccccc3)CC2)cc1 | -44.4
22 | O=[N+]([O-])c1ccc(C[n+]2cccc3ccccc32)cc1.[Cl-] | -3.07
23 | Cn1c(=O)[nH]c(=O)c2c1nc(N(CCO)Cc1ccccc1)n2CCCc1ccccc1 | -64.6

Row | SMILES | hERG current change (%, negative = inhibition) at 10uM [%]
24 | Cc1ccc(-c2ocnc2C(=O)N2CCOCC2)cc1 | 21.4
25 | COc1ccc(OCC(=O)N2CCc3c([nH]c4ccccc34)C2c2ccccn2)cc1 (stereo not shown) | 21.4
26 | COc1ccccc1-c1nnc(SCC(=O)NCc2ccco2)n1N | 17.2
27 | CC(C)CCn1nnnc1C(c1ccc(F)cc1)N1CCC(C(N)=O)CC1 (stereo not shown) | -21.4
28 | O=C(O)C(=O)O.O=[N+]([O-])c1cc2c(cc1CNCCc1ccc3c(c1)OCO3)OCO2 | -61.5
29 | Cc1cccc(N2CCN(S(=O)(=O)c3c(C(=O)N4CCCCC4)c(C)n(C)c3C)CC2)c1C | -9.26
30 | CCOc1ccccc1NC(=O)c1nnn(CC(=O)Nc2cc(C)cc(C)c2)c1N | 15.7
31 | CCN1CCN(c2ccc(S(=O)(=O)N3CCCCC3)cc2NC(=O)COc2ccc(Cl)cc2)CC1 | -15.2
32 | C=CCn1nnnc1SCC(=O)Nc1cccc(C(F)(F)F)c1 | 9.66
33 | CCN1CCN(CCC(=O)Nc2ccc(Br)c(C)c2)CC1.Cl | -30.8
34 | N#CCCSCc1ccc(OCC(=O)O)cc1 | -1.48
35 | O=C(NCCc1nc2ccccc2[nH]1)c1ccc([N+](=O)[O-])cc1 | -56.8
36 | CC(C)C(c1nnnn1Cc1cccs1)N1CCN(C2CCCC2)CC1 (stereo not shown) | -30.9
37 | Cc1cccc(NC(=O)COc2coc(CN3CCN(Cc4ccccc4)CC3)cc2=O)c1 | -65
38 | CCOc1cc2[nH]c(=S)n(CCCOC)c(=O)c2cc1OCC | -12.1
39 | COc1ccc(C2/C=C\CN(CC(C)C)CC(=O)N2Cc2ccc(F)cc2)cc1 (stereo not shown) | -6.03
40 | COc1ccc(Oc2coc3c(CN(C)C)c(O)ccc3c2=O)cc1 | 17.7
41 | CC(C)c1ccc(OCC(=O)Nc2ccc(S(=O)(=O)Nc3ccccn3)cc2)cc1 | 10.7
42 | C=CCNC(=O)C1CCN(c2cnccn2)CC1 | 27.8
43 | Cc1ccc(S(=O)(=O)Nc2ccc(Cl)cn2)cc1C | 15
44 | CCCCCCCNC(=O)c1cc(-c2ccncc2)nc2ccccc12 | 7.84
45 | COc1ccc(CNC(=O)c2ccc(NS(=O)(=O)c3ccc4[nH]c(=O)[nH]c4c3)cc2)cc1OC | 13.3
46 | Nc1nc(CSC(=S)N2CCOCC2)nc(Nc2ccc(F)cc2)n1 | 7.31

Row | SMILES | hERG current change (%, negative = inhibition) at 10uM [%]
47 | CCCc1cc(NCCCO)n2c(nc3ccccc32)c1C#N | -16.6
48 | CCOc1ccccc1OCCN1CCCC1 | 9.51
49 | Cc1ccc(S(=O)(=O)N2CCCOC2CNC(=O)C(=O)NCc2ccc3c(c2)OCO3)cc1 (stereo not shown) | -13.4
50 | Nc1[nH]nc2c1NN(c1ccc(Cl)cc1Cl)N2 | 12.4
51 | NC(=O)C1(N2CCCCC2)CCN(C(=O)c2cccn3c(=O)c4cc(Cl)ccc4nc23)CC1 | -30.1
52 | O=C1C(Cc2ccc3[nH]ccc3c2)NC(=S)N1c1ccccc1 (stereo not shown) | 7.61
53 | Nc1ccccc1SCC(=O)Nc1ccc2c(c1)OCCO2 | 3.12
54 | O=C(NC(Cc1c[nH]c2ccccc12)C(=O)N/N=C/c1ccc(Br)cc1)c1cccs1 (stereo not shown) | 8.02
55 | Cc1cccc(C)c1NC(=O)COC(=O)c1cc(=O)c2ccccc2o1 | 5.2
56 | CCN(CC)c1ccc(C2C(C(=O)OCCOC)=C(C)NC3=C2C(=O)CCC3)cc1 (stereo not shown) | -5.24
57 | Cn1c(=O)c2c([nH]c(=S)n2CCCc2ccccc2)n(C)c1=O | 15.5
58 | CC(=O)N1CCN(c2ccc(NC(=O)c3ccco3)cc2Cl)CC1 | 0.303
59 | COc1ccc(-c2nnc(NC(=O)C(C)C)o2)cc1 | -3.15
60 | Cl.c1cncc(CNCCc2c[nH]c3ccccc23)c1 | 4.01
61 | Cc1cc(Br)ccc1NC(=O)CNC(=O)c1ccc(-n2cncn2)c([N+](=O)[O-])c1 | -59.9
62 | O=C(C[n+]1cccc2ccccc21)c1ccccc1.[Br-] | -1.84
63 | O=c1ccc2cc(S(=O)(=O)N3CCN(c4cc(Cl)ccc4Cl)CC3)ccc2o1 | -20.7
64 | CC(=O)Oc1ccc2c(C)c(CC(=O)N3CCN(C(=O)C4COc5ccccc5O4)CC3)c(=O)oc2c1C (stereo not shown) | -69.6
65 | Cc1ccc(-c2csc(NC(=O)c3ccco3)n2)cc1C | -15.6
66 | Cc1ccc(S(=O)(=O)/C(C#N)=C/c2c(N3CCN(C)CC3)nc3ccccn3c2=O)cc1 | -59.1
67 | CCCCc1ncc(CN2CCC(CC3CCCCO3)(C(=O)OCC)CC2)[nH]1 (stereo not shown) | -45
68 | Cc1ccc(S(=O)(=O)Oc2ccc(/C=N/N=C3/NC(=O)C(CC(=O)O)S3)cc2)cc1[N+](=O)[O-] (stereo not shown) | 24
69 | COC(=O)c1sccc1NC(=S)NCc1ccc(Cl)cc1 | 9.11

Row | SMILES | hERG current change (%, negative = inhibition) at 10uM [%]
70 | O=C(C[n+]1cccc(NC(=O)c2ccccc2)c1)c1ccccc1.[Br-] | -18.1
71 | Cc1oc(-c2cccc(Cl)c2)nc1CN1CCC(C(=O)NCCCN2CCCC2=O)CC1 | -38
72 | CCCn1c(O)c(/C=C2\C=NN=C2c2ccccc2)sc1=S | 7.93
73 | Cn1c(=O)n(Cc2ccc(F)cc2)c(=O)c2c1nc1n2CCN1Cc1ccco1 | -55.4
74 | Cc1noc(C)c1COC(=O)c1cccnc1Cl | 3.21
75 | O=C(Nc1cccnc1)Nc1ccc(F)c(Cl)c1 | -36.8
76 | O=C(C[n+]1ccccc1)c1ccc(-c2ccccc2)cc1.[Br-] | -21.4
77 | CCc1ccc(CNC(=O)C2CCC(=O)N(CCc3ccc(Cl)cc3)C2)nc1 (stereo not shown) | -67
78 | C=CC#CC1(O)CC(C)[N+](C)(C)CC1C.[I-] (stereo not shown) | 17.4
79 | Cc1ccccc1C(=O)NC1CCN(CC(=O)NCc2ccc(F)cc2)CC1 | -44.2
80 | CC(Cc1ccc(Cl)cc1)N1CCC(n2nccc2NC(=O)C2CCCC2)CC1 (stereo not shown) | -76.3
81 | COc1ccc(CCNC(=O)C2CC(c3ccc(C(F)(F)F)cc3)=NO2)cc1 (stereo not shown) | -6.74
82 | Cc1ccc2nc(-c3cccc(-c4cccc(Cl)c4)c3)c(NCc3ccccc3)n2c1.O=C(O)C(F)(F)F | 16.3
83 | O=C(Cc1ccccc1[N+](=O)[O-])N/N=C/c1cccnc1 | 10
84 | NC(=O)c1c(NC(=O)c2ccccc2Cl)sc2c1CCC2 | 15.1
85 | O=C(Cc1ccccc1)NN1C(=O)c2ccccc2C1=O | -9.37
86 | CCN1CCCC1CNC(=O)c1cc2c(-c3cccc(OC)c3)nn(C)c2s1 (stereo not shown) | -46.3
87 | N#Cc1c(F)cccc1N1CCC(C#N)CC1 | 8.29
88 | CCCCCn1c2c(c(=N)c3ccccc31)CCC2.I | -71.2
89 | CCc1nn(CC(=O)NCCCN2CCc3ccccc3C2)c(=O)c2cc3sccc3n12 | -70.2
90 | CCNC(=O)NC(=O)COC(=O)CCc1nc(=O)c2ccccc2n1C | 4.87
91 | CCOC(=O)CCC(=O)N1CCOCCOCCN(C(=O)CCC(=O)OCC)CCOCC1 | -7.63
